In PubChem BioAssay (Tox21):
Several values for one entry are separate records, joined by “and”; a condition that tells them apart may be missing. Equal entries are not always repeated. Inconclusive results are not listed. Entries that show only a call come without a potency. More than one record can exist for a structure, and the calls need not agree. Activity calls are given as the source filed them. Unless noted, calls follow the shape of the dose curve; as a rule, active = well fitted curve in the direction sought with a large enough effect in the repeat runs; inconclusive = weak or mixed curves; inactive = no such curve, though single readings can be large; an effect the other way counts as inactive or inconclusive.

How the values were obtained:
[1] = qHTS assay to identify small molecule antagonists of the estrogen related receptor (ERR) signaling pathway from Tox21 library - cell viability counter screen (AID 1224834); also: nearly all actives have a fitted effect of over 30% in size; also: potency is read from the fitted curve at half-maximal effect
In short: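 In this quantitative HTS format, ERR cells receive compounds in DMSO and are incubated for 17.5 h at 37 C. Live-cell protease activity is then detected with CellTiter-Fluor.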

[2] = qHTS assay to identify small molecule agonists of the constitutive androstane receptor (CAR) signaling pathway - cell viability counter screen (AID 1224836); also: series mostly up to about 92 µM; nearly all actives have a fitted effect of over 45% in size
In short: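 HepG2 cells stably carrying hCAR and a CYP2B6-2.2kb reporter were plated 4 h, then given compounds at 15 concentrations plus PK11195 (final 0.75 uM). After 23 h at 37 C, viability was read by CellTiter-Fluor fluorescence.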

[3] = qHTS assay to identify small molecule antagonists of the constitutive androstane receptor (CAR) signaling pathway - cell viability counter screen (AID 1224837); also: nearly all actives have a fitted effect of over 45% in size; also: potency is read from the fitted curve at half-maximal effect
In short: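 In quantitative HTS format, compounds at 15 concentrations were applied to HepG2 cells double-transfected with hCAR and CYP2B6-2.2kb under 50 nM CITCO stimulation; live-cell protease activity was read after 23 hr via CellTiter-Fluor.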

[4] = qHTS assay to identify small molecule antagonists of the estrogen related receptor signaling pathway with the pleiotropic PPARgamma coactivator (PGC) from Tox21 10K library - cell viability counter screen (AID 1224840; active = well fitted cell-killing curve with a large enough effect in the repeat runs, not every such curve was filed as active; also: nearly all actives have a fitted effect of over 40% in size; also: potency is read from the fitted curve at half-maximal effect)
In short: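 Viability counter screen, PGC/ERR cells: 17.5 h compound exposure at 37 C, CellTiter-Fluor fluorescence endpoint.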

[5] = target: Thyrotropin receptor (Homo sapiens) (UniProt P16473); assay: qHTS assay to identify small molecule agonists of the thyroid stimulating hormone receptor (TSHR) signaling pathway (AID 1224843; calls by dose curve; also: nearly all actives have a fitted effect of over 45% in size)
In short: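 Agonist-mode screen: TSHR HEK293 cells received test chemicals for half an hour at room temperature, then HTRF cAMP detection reagents for one hour prior to fluorescence measurement. Each chemical ran as a 15-concentration series, triplicated.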

[6] = target: Luciferin 4-monooxygenase (Photinus pyralis) (UniProt P08659); assay: qHTS assay to identify small molecule inhibitors of firefly luciferase (AID 1224835); also: nearly all actives have a fitted effect of over 25% in size; also: potency is read from the fitted curve at half-maximal effect
In short: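 Biochemical qHTS: compounds run as interplate titrations against purified firefly enzyme, with D-luciferin and ATP each at its KM concentration. Light output recorded by CCD imaging.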

[7] = qHTS assay to identify small molecule antagonists of the estrogen related receptor signaling pathway with the pleiotropic PPARgamma coactivator (PGC) from Tox21 10K library (AID 1224841; call rule not given here; also: actives are mostly falling curves and most rising ones were filed inactive; nearly all actives have a fitted effect of over 50% in size; also: potency is read from the fitted curve at half-maximal effect)
In short: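 In the PGC/ERR line, DMSO solutions of test chemicals are pin-delivered to 2,000 cells/well six hours after dispensing. Following eighteen hours' incubation, One-Glo reagent is added and luminescence recorded.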

[8] = qHTS assay to identify small molecule agonists of the estrogen related receptor signaling pathway with the pleiotropic PPARgamma coactivator (PGC) from Tox21 10K library (AID 1224842); also: nearly all actives have a fitted effect of over 15% in size
In short: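 PGC/ERR reporter cell line, 2,000 cells per well, incubated 6 h at 37 C before 23 nL compound in DMSO was added. After 18 h at 37 C, One-Glo luminescence read following 30 min at room temperature.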

[9] = target: Nuclear receptor subfamily 1 group I member 3 (Homo sapiens) (UniProt Q14994); assay: qHTS assay to identify small molecule agonists of the constitutive androstane receptor (CAR) signaling pathway (AID 1224839);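 also: HepG2 cells stably carrying human CAR and a CYP2B6 luciferase reporter; series mostly up to about 92 µM; nearly all actives have a fitted effect of over 15% in size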
In short: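 HepG2 cells stably expressing hCAR and a CYP2B6-2.2kb luciferase reporter were treated with compounds at 15 concentrations plus 0.75 uM PK11195 (final) for 24 h at 37 C; luminescence was read after ONE-Glo addition.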

[10] = target: Nuclear receptor subfamily 1 group I member 3 (Homo sapiens) (UniProt Q14994); assay: qHTS assay to identify small molecule antagonists of the constitutive androstane receptor (CAR) signaling pathway (AID 1224838); also: nearly all actives have a fitted effect of over 40% in size
In short: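 CITCO-stimulated (50 nM final) HepG2 cells stably transfected with hCAR and CYP2B6-2.2kb luciferase were exposed to compounds at 15 concentrations for 24 h at 37 C/5% CO2. A luciferase reagent was added and luminescence recorded after 30 min.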

Nuclear receptor subfamily 1 group I member 3 (Homo sapiens), sequence (Q14994 whole entry, looked up): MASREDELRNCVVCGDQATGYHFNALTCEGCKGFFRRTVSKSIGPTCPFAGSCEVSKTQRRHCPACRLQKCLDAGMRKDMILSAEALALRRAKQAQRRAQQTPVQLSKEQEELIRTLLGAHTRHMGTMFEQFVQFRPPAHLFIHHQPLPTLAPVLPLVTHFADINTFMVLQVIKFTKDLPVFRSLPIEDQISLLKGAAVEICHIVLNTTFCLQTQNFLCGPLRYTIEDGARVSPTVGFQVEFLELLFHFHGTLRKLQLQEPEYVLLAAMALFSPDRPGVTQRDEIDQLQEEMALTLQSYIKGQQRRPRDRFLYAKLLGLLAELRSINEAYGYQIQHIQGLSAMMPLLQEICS
Luciferin 4-monooxygenase (Photinus pyralis), sequence (P08659 whole entry, looked up): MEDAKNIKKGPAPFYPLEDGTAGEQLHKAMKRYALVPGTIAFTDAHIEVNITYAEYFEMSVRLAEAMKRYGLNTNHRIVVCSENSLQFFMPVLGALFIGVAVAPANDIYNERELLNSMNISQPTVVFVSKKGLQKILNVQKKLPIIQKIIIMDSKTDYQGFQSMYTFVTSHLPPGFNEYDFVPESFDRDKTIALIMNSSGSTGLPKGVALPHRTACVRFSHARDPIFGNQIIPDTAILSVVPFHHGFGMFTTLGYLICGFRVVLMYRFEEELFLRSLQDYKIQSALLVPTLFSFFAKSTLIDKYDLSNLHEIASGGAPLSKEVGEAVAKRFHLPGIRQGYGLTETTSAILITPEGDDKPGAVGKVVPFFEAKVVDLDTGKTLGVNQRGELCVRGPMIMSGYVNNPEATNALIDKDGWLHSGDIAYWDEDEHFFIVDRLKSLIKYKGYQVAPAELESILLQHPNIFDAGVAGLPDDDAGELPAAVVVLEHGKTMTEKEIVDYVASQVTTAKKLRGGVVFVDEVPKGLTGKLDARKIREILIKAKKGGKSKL
Thyrotropin receptor (Homo sapiens), sequence (P16473 whole entry, looked up): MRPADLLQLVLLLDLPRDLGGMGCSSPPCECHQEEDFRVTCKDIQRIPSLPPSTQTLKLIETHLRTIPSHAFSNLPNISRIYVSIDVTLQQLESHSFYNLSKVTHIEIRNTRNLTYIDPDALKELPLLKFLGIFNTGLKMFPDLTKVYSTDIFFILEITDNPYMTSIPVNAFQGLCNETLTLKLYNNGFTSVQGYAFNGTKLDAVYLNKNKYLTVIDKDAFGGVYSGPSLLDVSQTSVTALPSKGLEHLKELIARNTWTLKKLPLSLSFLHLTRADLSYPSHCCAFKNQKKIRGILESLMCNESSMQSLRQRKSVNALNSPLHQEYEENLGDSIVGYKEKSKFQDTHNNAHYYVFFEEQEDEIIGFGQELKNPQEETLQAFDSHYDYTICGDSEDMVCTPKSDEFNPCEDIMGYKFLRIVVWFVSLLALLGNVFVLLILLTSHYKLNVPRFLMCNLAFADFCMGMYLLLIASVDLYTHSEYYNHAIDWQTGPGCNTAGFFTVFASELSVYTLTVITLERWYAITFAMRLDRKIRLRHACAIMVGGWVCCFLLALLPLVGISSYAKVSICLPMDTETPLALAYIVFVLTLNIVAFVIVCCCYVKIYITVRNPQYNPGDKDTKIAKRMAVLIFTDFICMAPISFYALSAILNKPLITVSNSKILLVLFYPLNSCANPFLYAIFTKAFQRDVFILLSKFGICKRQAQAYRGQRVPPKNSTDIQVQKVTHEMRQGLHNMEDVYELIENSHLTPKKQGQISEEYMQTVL

In the case of `O=C(NCC1CCCCN1)c1cc(OCC(F)(F)F)ccc1OCC(F)(F)F` (stereo unspecified), the Potency [1] is reported as “inactive”, the Potency [2] is reported as “inactive” and the Potency [3] is reported as “inactive”. The Potency [4] was “inactive” and the Potency [5] was “inactive”.

In the case of `CC/C(C)=N/O`, the Potency [1] is reported as “inactive”, the Potency [6] is reported as “inactive” and the Potency [3] is reported as “inactive”. For the same molecule, the Potency [4] was “inactive” and the Potency [5] was “inactive”.

In the case of `CC1=CC(=O)CC(C)(C)C1`, the Potency [1] is reported as 22.3 µM (active) and inactive, the Potency [6] is reported as 36.6 µM (active) and inactive and the Potency [4] is reported as 28.1 µM (active) and inactive. The Potency [7] was “inactive”, the Potency [8] was “inactive” and the Potency [5] was “inactive”.

With `Cc1ccc(C)c(S(=O)(=O)O)c1` the Potency [1] was “inactive”, the Potency [6] was “inactive” and the Potency [3] was “inactive”. For the same molecule, the Potency [4] was “inactive” and the Potency [5] was “inactive”.

For `Cc1ncc(CO)c(CO)c1O`, the Potency [1] was “inactive”, the Potency [6] was “inactive” and the Potency [3] was “inactive”. For the same molecule, the Potency [4] was “inactive” and the Potency [5] was “inactive”.

With `CCc1cccc(O)c1` the Potency [1] was “inactive”, the Potency [6] was “inactive” and the Potency [3] was “inactive”. For the same molecule, the Potency [9] was “inactive”, the Potency [4] was “inactive” and the Potency [5] was “inactive”.

With `CC(=O)Nc1ccc(CC(=O)O)cc1` the Potency [1] was “inactive”, the Potency [6] was “inactive” and the Potency [3] was “inactive”. The Potency [7] was “inactive”, the Potency [8] was “inactive” and the Potency [5] was “inactive”.

For `Nc1cccc(C(F)(F)F)c1`, the Potency [1] was “inactive”, the Potency [6] was “inactive” and the Potency [3] was “inactive”. For the same molecule, the Potency [4] was “inactive”, the Potency [7] was “inactive” and the Potency [8] was “inactive”. For the same molecule, the Potency [5] was “inactive”.

For `O=C(c1ccccc1)c1ccc(O)c(O)c1O`, the Potency [1] was 49 µM (active), the Potency [3] was “inactive” and the Potency [4] was “inactive”. For the same molecule, the Potency [7] was “inactive”, the Potency [8] was “inactive” and the Potency [5] was “inactive”.

With `C=C(CC(=O)O)C(=O)O` the Potency [1] was “inactive”, the Potency [6] was “inactive” and the Potency [5] was “inactive”.

For `CCCCC(CC)COC(=O)c1ccc(C(=O)OCC(CC)CCCC)cc1` (stereo unspecified), the Potency [1] was “inactive”, the Potency [6] was “inactive” and the Potency [3] was “inactive”. The Potency [4] was “inactive”, the Potency [7] was “inactive” and the Potency [8] was “inactive”.

For `C=C1C[C@]23C[C@@]1(O)CC[C@H]2[C@@]12C=C[C@H](O)[C@@](C)(C(=O)O1)[C@H]2[C@@H]3C(=O)O`, the Potency [1] was “inactive”, the Potency [6] was “inactive” and the Potency [7] was “inactive”. For the same molecule, the Potency [8] was “inactive” and the Potency [5] was “inactive”.

In the case of `CC1(C)[C@@H](O[C@H]2O[C@H](C(=O)O)[C@@H](O)[C@H](O)[C@H]2O[C@@H]2O[C@H](C(=O)O)[C@@H](O)[C@H](O)[C@H]2O)CC[C@]2(C)[C@H]3C(=O)C=C4[C@@H]5C[C@@](C)(C(=O)O)CC[C@]5(C)CC[C@@]4(C)[C@]3(C)CC[C@@H]12`, the Potency [1] is reported as “inactive”, the Potency [6] is reported as “inactive” and the Potency [3] is reported as “inactive”. The Potency [5] was “inactive”.

With `O=c1n(CCCN2CCN(c3cccc(Cl)c3)CC2)nc2ccccn12` the Potency [1] was “inactive”, the Potency [2] was “inactive” and the Potency [3] was “inactive”. The Potency [9] was “inactive”, the Potency [4] was “inactive” and the Potency [5] was “inactive”.

In the case of `Clc1cccc(Cl)c1NC1=NCCN1`, the Potency [1] is reported as “inactive”, the Potency [2] is reported as “inactive” and the Potency [3] is reported as “inactive”. For the same molecule, the Potency [10] was “inactive”, the Potency [4] was “inactive” and the Potency [5] was “inactive”.

In the case of `CO[Si](CCCNCCN)(OC)OC`, the Potency [1] is reported as “inactive”, the Potency [6] is reported as “inactive” and the Potency [3] is reported as “inactive”. The Potency [5] was “inactive”.

With `CCn1cc(C(=O)O)c(=O)c2cc3c(cc21)OCO3` the Potency [1] was “inactive”, the Potency [6] was “inactive” and the Potency [3] was “inactive”. For the same molecule, the Potency [5] was “inactive”.

With `NCCNCCNCCN` the Potency [1] was “inactive”, the Potency [2] was “inactive” and the Potency [3] was “inactive”. For the same molecule, the Potency [9] was “inactive”, the Potency [4] was “inactive” and the Potency [5] was “inactive”.

For `COc1ccc([C@@H]2CC(=O)c3c(O)cc(O[C@@H]4O[C@H](CO[C@@H]5O[C@@H](C)[C@H](O)[C@@H](O)[C@H]5O)[C@@H](O)[C@H](O)[C@H]4O)cc3O2)cc1OC`, the Potency [1] was “inactive”, the Potency [2] was “inactive” and the Potency [3] was “inactive”. The Potency [10] was “inactive”, the Potency [4] was “inactive” and the Potency [5] was “inactive”.

For `Cc1cc(CC(=O)O)n(C)c1C(=O)c1ccc(Cl)cc1`, the Potency [1] was “inactive”, the Potency [6] was “inactive” and the Potency [3] was “inactive”. For the same molecule, the Potency [5] was “inactive”.

With `CCCCCCCCC(=O)O` the Potency [1] was “inactive”, the Potency [6] was “inactive” and the Potency [3] was “inactive”. For the same molecule, the Potency [4] was “inactive” and the Potency [5] was “inactive”.

With `O=C(Cl)c1ccc(C(=O)Cl)cc1` the Potency [1] was “inactive”, the Potency [3] was “inactive” and the Potency [10] was “inactive”. The Potency [9] was “inactive”, the Potency [4] was “inactive” and the Potency [5] was “inactive”.

In the case of `O=C1OC(=O)c2c(Cl)c(Cl)c(Cl)c(Cl)c21`, the Potency [1] is reported as “inactive”, the Potency [6] is reported as “inactive” and the Potency [3] is reported as “inactive”. For the same molecule, the Potency [7] was “inactive”, the Potency [8] was “inactive” and the Potency [5] was “inactive”.

For `COc1c2ccoc2cc2oc(=O)ccc12`, the Potency [1] was “inactive”, the Potency [6] was “inactive” and the Potency [3] was “inactive”. The Potency [5] was “inactive”.

In the case of `OCCOCCOCCOCCOCCO`, the Potency [1] is reported as “inactive”, the Potency [2] is reported as “inactive” and the Potency [3] is reported as “inactive”. For the same molecule, the Potency [4] was “inactive”, the Potency [7] was “inactive” and the Potency [8] was “inactive”. For the same molecule, the Potency [5] was “inactive”.

With `CC(C)(CO)CO` the Potency [1] was “inactive”, the Potency [6] was “inactive” and the Potency [3] was “inactive”. For the same molecule, the Potency [7] was “inactive”, the Potency [8] was “inactive” and the Potency [5] was “inactive”.

For `CC1(C)C(=O)N(Cl)C(=O)N1Cl`, the Potency [1] was “inactive”, the Potency [6] was “inactive” and the Potency [3] was “inactive”. For the same molecule, the Potency [5] was “inactive”.

For `Oc1ccc(Cc2ccccc2O)cc1`, the Potency [1] was “inactive”, the Potency [6] was “inactive” and the Potency [3] was “inactive”. The Potency [4] was “inactive” and the Potency [5] was “inactive”.

With `Cc1cccc(C)c1[N+](=O)[O-]` the Potency [1] was “inactive”, the Potency [6] was “inactive” and the Potency [3] was “inactive”. The Potency [4] was “inactive” and the Potency [5] was “inactive”.

For `NC(=O)NC(N)=O`, the Potency [1] was “inactive”, the Potency [6] was “inactive” and the Potency [3] was “inactive”. For the same molecule, the Potency [4] was “inactive” and the Potency [5] was “inactive”.

In the case of `CC(C)(C)NC[C@H](O)COc1nsnc1N1CCOCC1`, the Potency [1] is reported as “inactive”, the Potency [6] is reported as “inactive” and the Potency [3] is reported as “inactive”. For the same molecule, the Potency [4] was “inactive”.

In the case of `c1cnc2c(c1)ccc1cccnc12`, the Potency [1] is reported as 19.5 µM (active) and 2.17 µM (active) and 4.86 µM (active), the Potency [6] is reported as 71.7 µM (active) and inactive and the Potency [3] is reported as 617 nM (active) and 1.93 µM (active). The Potency [4] was 2.76 µM (active) and 2.73 µM (active), the Potency [7] was 777 nM (active) and 969 nM (active) and 1.72 µM (active) and the Potency [8] was “inactive”. For the same molecule, the Potency [5] was “inactive”.

For `NC1CCCCC1N` (stereo unspecified), the Potency [1] was “inactive”, the Potency [3] was “inactive” and the Potency [10] was “inactive”. The Potency [9] was “inactive”, the Potency [4] was “inactive” and the Potency [7] was “inactive”. For the same molecule, the Potency [8] was “inactive” and the Potency [5] was “inactive”.

For `CC(C)=CCC/C(C)=C/C=O`, the Potency [1] was “inactive”, the Potency [6] was “inactive” and the Potency [3] was “inactive”. The Potency [5] was “inactive”.
